This is an account of results in PubChem BioAssay (NCI).

Compounds without any hit were thinned out: in the full panel of roughly 83,000, 20% have a hit.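 For each line, cells grew in 96-well plates with the test compound present at a single concentration for 48 hours.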 A number with no mark means an inactive call. Active and inactive are the calls of the source. The calls were made as follows: active = growth percent below 10; inactive = the rest.

Some test systems named below: HCT-15 colon; SNB-19 CNS; U251 CNS; PC-3 prostate; SK-MEL-5 melanoma; UACC-62 melanoma; LOX IMVI melanoma; SK-MEL-28 melanoma; SK-MEL-2 melanoma; EKVX NSCLC; SN12C renal; UO-31 renal; ACHN renal; CAKI-1 renal; A498 renal; CCRF-CEM leukemia; MOLT-4 leukemia; SNB-75 CNS; TK-10 renal.
What all share (test): NCI-60 one-dose screen, 48 h (100 = growth as untreated, 0 = no growth, -100 = all killed)
What all share (settings): 10 µM unless noted

`COc1cc2ncnc(Nc3ccc(C(=O)/C=C/c4ccc(C(F)(F)F)cc4F)cc3)c2cc1OC`: the growth in the test with HCT-15 colon was 104%; with SNB-19 CNS it was 98.2%; with U251 CNS, 85.4%; in the test on PC-3 prostate it was 83%; with SK-MEL-5 melanoma, 104%; with UACC-62 melanoma, 100%. Further, the growth is 92% in the test with LOX IMVI melanoma; 109% in the test on SK-MEL-28 melanoma; 105% in the test on SK-MEL-2 melanoma; 90% with EKVX NSCLC; 101% in the test on SN12C renal; 75.4% with UO-31 renal. In addition, the growth is 92.3% in the test with ACHN renal; 88.2% with CAKI-1 renal; 97.4% in the test with A498 renal; 83.8% with CCRF-CEM leukemia; 68.3% in the test with MOLT-4 leukemia.
Turning to `O=S(=O)(c1cccc(NC2=Nc3cccc4cccc2c34)c1)N1CCCC1`, the growth is 60.4% in the test on HCT-15 colon; 73.3% in the test with SNB-75 CNS; 77.8% with SNB-19 CNS; 65.7% in the test on U251 CNS; 52.4% in the test on PC-3 prostate; 44.7% in the test on SK-MEL-5 melanoma. Also, the growth in the test on UACC-62 melanoma is 51.7%; with LOX IMVI melanoma, 66.7%; in the test with SK-MEL-28 melanoma it was 81.4%; with EKVX NSCLC, 62%; in the test on SN12C renal, 72.2%; in the test with UO-31 renal, 67.5%. Besides, the growth was 90.5% in the test with TK-10 renal; 66.9% with ACHN renal; 78% in the test with CAKI-1 renal; 75.1% in the test with A498 renal; 41.7% with CCRF-CEM leukemia; 57% with MOLT-4 leukemia.
With `COc1ccc(NC(=O)c2sc3nc(C)c(C(O)c4ccc(OC)cc4)cc3c2N)cc1` (stereo not given), the growth was 16.3% in the test with HCT-15 colon; -16% (active) in the test with SNB-75 CNS; 71.2% in the test on SNB-19 CNS; 25.9% in the test on U251 CNS; 22.6% with PC-3 prostate; 9.53% (active) with SK-MEL-5 melanoma. Moreover, the growth was 31.6% in the test on UACC-62 melanoma; 40.5% in the test with LOX IMVI melanoma; 65.8% with SK-MEL-28 melanoma; 45.6% in the test with SK-MEL-2 melanoma; 47.9% in the test on EKVX NSCLC; 33% in the test with SN12C renal. Further, the growth in the test on UO-31 renal was 20.6%; in the test with TK-10 renal it was 60.7%; in the test with ACHN renal, 36.3%; in the test on CAKI-1 renal it was 30.4%; in the test with A498 renal, 12.6%; in the test with CCRF-CEM leukemia, 21.7%. Besides, in the test on MOLT-4 leukemia, the growth is 15.8%.
For the molecule `COc1ccccc1/C=N/NC1=NC2C(N1)N(C)C(=O)N2C` (stereo not given), the growth in the test on HCT-15 colon is 104%; with SNB-75 CNS, 83.4%; with SNB-19 CNS, 104%; in the test with U251 CNS, 99.2%; in the test with PC-3 prostate, 95.4%; in the test on SK-MEL-5 melanoma, 100%. Moreover, the growth in the test on UACC-62 melanoma is 100%; in the test on LOX IMVI melanoma, 99.5%; in the test with SK-MEL-28 melanoma, 103%; in the test with SK-MEL-2 melanoma, 104%; with EKVX NSCLC, 99.8%; in the test with SN12C renal, 100%. Besides, the growth was 86.2% with UO-31 renal; 125% in the test with TK-10 renal; 102% with ACHN renal; 91.7% in the test with CAKI-1 renal; 97.4% with A498 renal; 102% in the test on MOLT-4 leukemia.
On to `OC(c1ccccc1)c1ccccn1` (stereo not given), for which the growth is 105% in the test with HCT-15 colon; 86.5% in the test on SNB-75 CNS; 100% in the test with SNB-19 CNS; 89.9% in the test with PC-3 prostate; 101% in the test with SK-MEL-5 melanoma; 103% in the test with UACC-62 melanoma. Further, the growth in the test with LOX IMVI melanoma is 103%; with SK-MEL-28 melanoma, 107%; in the test with SK-MEL-2 melanoma, 104%; in the test on EKVX NSCLC it was 98.8%; in the test on SN12C renal it was 99.6%; with UO-31 renal, 93.1%. Moreover, the growth was 108% in the test on ACHN renal, 98.5% in the test on A498 renal, 88.7% in the test with CCRF-CEM leukemia and 96.8% in the test on MOLT-4 leukemia.
In the case of `CC(=O)[C@@H]1CC[C@]2(C(N)=O)CC[C@]3(C)[C@H](CC[C@@H]4[C@@]5(C)CCC(=O)C(C)(C)[C@@H]5CC[C@]43C)[C@@H]12`, the growth is 103% with HCT-15 colon; 89% in the test on SNB-75 CNS; 102% in the test on SNB-19 CNS; 103% with U251 CNS; 78.5% in the test on PC-3 prostate; 101% in the test with SK-MEL-5 melanoma. The growth in the test with UACC-62 melanoma was 84.5%; with LOX IMVI melanoma, 99.2%; with SK-MEL-28 melanoma, 100%; in the test with SK-MEL-2 melanoma it was 100%; in the test with EKVX NSCLC, 90.1%; in the test on SN12C renal, 102%. Moreover, the growth with UO-31 renal was 98.7%; in the test with TK-10 renal, 107%; with ACHN renal, 97.1%; in the test with CAKI-1 renal, 89.6%; with CCRF-CEM leukemia it was 99%; with MOLT-4 leukemia, 92.5%.
Take `CCCCN(CCCC)CCc1c(C)cc(C)c(CCN(CCCC)CCCC)c1O`: the growth in the test on HCT-15 colon is 36.7%; in the test with SNB-75 CNS, 82.8%; with SNB-19 CNS, 22.8%; in the test on U251 CNS, 24.6%; with PC-3 prostate, 14.1%; in the test on SK-MEL-5 melanoma, 0.474% (active). Moreover, the growth is 3.34% (active) with UACC-62 melanoma; 28.2% in the test with LOX IMVI melanoma; 23.2% in the test on SK-MEL-28 melanoma; 1.41% (active) in the test on SK-MEL-2 melanoma; 14.4% in the test with EKVX NSCLC; 22.9% with SN12C renal. The growth in the test on UO-31 renal is 28.4%; in the test with TK-10 renal it was 37.4%; in the test on ACHN renal, 29.3%; with CAKI-1 renal, 39.7%; with CCRF-CEM leukemia it was 26.6%; in the test with MOLT-4 leukemia it was 16.2%.
Regarding `CCCNC(=O)Oc1ccc(/C(=C(\C)c2ccccc2)c2ccc(OCCN3CCCCC3)cc2)cc1`, the growth in the test with HCT-15 colon was 19.2%; in the test on SNB-75 CNS, 88.9%; in the test on SNB-19 CNS, 79%; with U251 CNS, 56.4%; in the test with PC-3 prostate, 57.1%; in the test with SK-MEL-5 melanoma it was 77.8%. Further, the growth in the test with UACC-62 melanoma was 70.6%; with LOX IMVI melanoma, 73.8%; in the test on SK-MEL-28 melanoma it was 70.5%; in the test with SK-MEL-2 melanoma it was 90.6%; with EKVX NSCLC, 82.2%; in the test on SN12C renal, 71.4%. Also, the growth was 46.5% with UO-31 renal; 90.2% in the test with TK-10 renal; 91% in the test on ACHN renal; 65.8% with CAKI-1 renal; 72.2% with CCRF-CEM leukemia; 60.1% in the test with MOLT-4 leukemia.
As to `COc1cc(OC)cc(C2C3=C(COC3=O)Nc3cc(OC)ccc32)c1` (stereo not given), the growth in the test with HCT-15 colon was 11.3%; in the test with SNB-19 CNS, 36.2%; in the test with U251 CNS, 16.2%; in the test on PC-3 prostate, 29.3%; with SK-MEL-5 melanoma, -24.3% (active); in the test on UACC-62 melanoma it was 36%. In addition, the growth is 25.8% in the test on LOX IMVI melanoma; 63.5% in the test on SK-MEL-28 melanoma; 1.66% (active) in the test with SK-MEL-2 melanoma; 53.7% in the test on EKVX NSCLC; 25.2% in the test on SN12C renal; 46.8% in the test on UO-31 renal. For the same molecule, the growth in the test on TK-10 renal is 65.7%; in the test with ACHN renal, 28.1%; in the test with CAKI-1 renal, 36.7%; in the test on A498 renal it was 1.93% (active); with CCRF-CEM leukemia, 19.9%; with MOLT-4 leukemia, 17.6%.
